The panel holds about 79,000 compounds, 15% with a hit somewhere; the sample as a whole holds those more often. No stated cut-off is given here; in the data, active means growth inhibition above about 70%; inactive means the rest.
Assays:
[1] = NCI Yeast Anticancer Drug Screen. Data for the rad50 strain (AID 155);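 further: 0% = growth of vehicle-only cultures of the same strain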; conditions: S. cerevisiae rad50 strain growth inhibition; at 50.0 µM; active compounds read high
Summary of the method: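 Relative growth inhibition (compound vs vehicle) was measured in yeast with a defined repair-gene alteration.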

[2] = NCI Yeast Anticancer Drug Screen. Data for the mec2-1 strain (AID 157); conditions: S. cerevisiae mec2-1 strain, at 50.0 µM, active compounds read high
Summary of the method: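 Cells of the genetically defined mec2-1 yeast strain are incubated with test compound. Inhibition of growth is calculated against vehicle-treated controls.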

[3] = NCI Yeast Anticancer Drug Screen. Data for the sgs1 mgt1 strain (AID 161);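 further: 0% = growth of cultures given vehicle only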; conditions: S. cerevisiae sgs1 mgt1 strain, at 50.0 µM, active compounds read high
Summary of the method: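 Test agents were incubated with a DNA-repair-mutant yeast strain. Growth was then read and compared against vehicle-treated controls.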

[4] = NCI Yeast Anticancer Drug Screen. Data for the cln2 rad14 strain (AID 165);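 further: 0% = growth equal to vehicle treated cultures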; conditions: S. cerevisiae cln2 rad14 strain, at 50.0 µM, active compounds read high
Summary of the method: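 The screen exposed genetically defined yeast (cln2 rad14) to test compounds and scored growth inhibition relative to vehicle-treated controls.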

[5] = NCI Yeast Anticancer Drug Screen. Data for the bub3 strain (AID 167); conditions: S. cerevisiae bub3 mutant strain, at 50.0 µM, active compounds read high
Summary of the method: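 Screening used yeast with an engineered genetic alteration affecting cell cycle control. Compound-exposed cultures were compared with vehicle cultures, and reduced growth was taken as inhibition.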

[6] = NCI Yeast Anticancer Drug Screen. Data for the mlh1 rad18 strain (AID 175); conditions: S. cerevisiae mlh1 rad18 strain growth inhibition; at 50.0 µM; active compounds read high
Summary of the method: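 Compound-treated yeast growth, normalised to vehicle controls. Strain bears defined DNA repair mutations.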

Measured: growth inhibition

CC1=NOC2(C1)C(=O)Nc1ccccc12 (stereo unspecified)
inactive: [1] 23.2% | [2] 9.5% | [3] 8.55% | [4] 11.3% | [5] 2.85% | [6] 18.4%

N=C(N)SCc1cccc2ccc3cccc(CSC(=N)N)c3c12
inactive: [1] 4.05% | [2] 8.5% | [3] 17.4% | [4] -3.1% | [5] 2.6% | [6] 30.9%

O=C(NC(=O)C(F)(F)F)Nc1cccc(C(F)(F)F)c1
inactive: [1] 15.6% | [2] 1.1% | [3] -14.1% | [4] -4.85% | [5] -8.25% | [6] 2.9%

CCOC(=O)c1ccc(NCCCNc2ccc(C(=O)OCC)cc2)cc1
inactive: [1] -8.05% | [2] 13.8% | [3] 1.45% | [4] 0.35% | [5] 4.7% | [6] 9.5%

CCOC(=O)c1c(Nc2ccc(OC)cc2)n[nH]c1C
inactive: [1] -7.85% | [2] -34.3% | [3] 15.6% | [4] 9.6% | [5] 8.65% | [6] -8.65%

CCCCCCCCOc1ccc(C=Nc2ccc(C)cc2)cc1
inactive: [1] -2.05% | [2] 19.3% | [3] 0.45% | [4] -9.8% | [5] 16.9% | [6] 13%

CCOC1CN=C(Nc2cccc3ccccc23)S1 (stereo unspecified)
inactive: [1] -51.6% | [2] -33.3% | [3] -27.9% | [4] -2.65% | [5] -34.4% | [6] -29.8%

N=C(N)SCc1cccc(Cl)c1
inactive: [1] -20% | [2] -14% | [3] -4.55% | [4] -82.1% | [5] -9.45% | [6] -22.6%

COc1cccc(N2C(=O)/C(=C/c3ccc(N(CCC#N)CCC#N)cc3)N=C2c2cc([N+](=O)[O-])ccc2Cl)c1
inactive: [1] 7.9% | [2] 27.9% | [3] 40.8% | [4] 32% | [5] 32.1% | [6] 28.9%

COc1ccc(/C=N/Nc2c([N+](=O)[O-])cc(C)cc2[N+](=O)[O-])cc1
inactive: [1] 35.1% | [2] 13.2% | [3] 16.3% | [4] 13% | [5] 11.8% | [6] 7.8%

COC(=O)C1=CO[C@@H](C)[C@@H]2Cn3ccc4c5ccccc5nc-4c3C[C@H]12
inactive: [1] 2.4% | [2] -17.4% | [3] 14% | [4] 4.5% | [5] -3.9% | [6] 1.4%

CONCc1ccc(C(=O)NC(C)C)cc1
inactive: [1] -10.6% | [2] -6.75% | [3] -5.95% | [4] -3.65% | [5] -0.3% | [6] -11.8%

c1ccc(N=C(c2ccccc2)c2ccccc2)cc1
inactive: [1] 9.25% | [2] -6.65% | [3] -6.05% | [4] -6.65% | [5] -7.65% | [6] 26.3%

C=CCNc1ccc(C)cc1
inactive: [1] 16.5% | [2] -8.15% | [3] 20.1% | [4] 13.4% | [5] -5% | [6] 20.4%

CC(=O)[C@H]1CC[C@H]2[C@@H]3CC=C4C=CCC[C@@H]4[C@H]3CC[C@]12C
inactive: [1] -14.1% | [2] 20.1% | [3] 22.9% | [4] -52% | [5] 18.8% | [6] 24.4%

CCCOc1ccc(C(=O)C(C(c2ccccc2)N2CCOCC2)N2CCOCC2)cc1 (stereo unspecified)
inactive: [1] -71.2% | [2] 22.5% | [3] 21% | [4] 36.7% | [5] 35.8% | [6] 54%

CCOC(=O)C(Cl)(NC(=O)NC(Cl)(C(=O)OCC)C(F)(F)F)C(F)(F)F (stereo unspecified)
inactive: [1] 3.8% | [2] 23.8% | [3] -0.85% | [4] -1.75% | [5] 3.2% | [6] 6.65%

CCOC(=O)C(=O)Nc1c(N(CC)CC)n2ccccc2nc1=O
inactive: [1] 5.75% | [2] -22.5% | [3] -4.15% | [4] 6.2% | [5] 2.6% | [6] 13.8%

O=C(O)c1cc([N+](=O)[O-])cc(P(=O)(O)O)c1
inactive: [1] 2.55% | [2] -6.45% | [3] -2% | [4] -20.2% | [5] -3.55% | [6] 12.9%

O=C1CNC(=O)N1CCCl
inactive: [1] 19.7% | [2] -4.7% | [3] -7.65% | [4] 6.3% | [5] 6.15% | [6] -6.7%

O=[N+]([O-])c1ccc(C=Nc2ccc3c(c2)Cc2ccccc2-3)cc1
inactive: [1] -7.7% | [2] -16.8% | [3] 9.9% | [4] -20.1% | [5] -16.4% | [6] 1.25%

CCC(O)(c1ccccc1)C(O)c1ccccc1 (stereo unspecified)
inactive: [1] -2.35% | [2] 8.9% | [3] -4.4% | [4] 3.8% | [5] 4.95% | [6] -15.8%

NN1C(=O)Cc2ccc(Cl)cc21
inactive: [1] 9.1% | [2] -0.7% | [3] -2.9% | [4] -33.5% | [5] -3.15% | [6] 2.1%

NC(=S)N/N=C/c1ccc(OC(=O)Cc2ccccc2)cn1
inactive: [1] 19.7% | [2] -6.6% | [3] 10.1% | [4] 7.1% | [5] 4.55% | [6] 16.4%

O=C(O)c1ccc(C(=O)c2ccc(C(=O)c3ccc(C(=O)O)cc3)cc2)cc1
inactive: [1] -9.1% | [2] -18.4% | [3] 3.65% | [4] -52% | [5] -13% | [6] -14.8%

CC1=C(C(=O)Nc2c(C)cccc2C)C(c2ccccc2Cl)C(C(=O)Nc2c(C)cccc2C)=C(C)N1
inactive: [1] -39.4% | [2] -6.4% | [3] -27.4% | [4] -20.9% | [5] -13.8% | [6] -11.7%

O=C(/C=C/c1ccccc1)NC1C=Nc2ccc(Cl)cc2NC1=O (stereo unspecified)
inactive: [1] 39% | [2] 53.7% | [3] 38.5% | [4] 23% | [5] 28.2% | [6] 26.2%

CCCC(=O)Oc1c(Cl)cc(Cl)cc1-c1ccccc1
inactive: [1] 12.8% | [2] 12.9% | [3] 37.9% | [4] 8.1% | [5] 28.6% | [6] 1.45%

CC1(C)COC(C23C4C5C2C2C3C4C52I)=N1 (stereo unspecified)
inactive: [1] 25.9% | [2] 12.4% | [3] 11.2% | [4] 18.2% | [5] 26.6% | [6] 16.6%

O=C1C=CC(=NN=c2c3ccccc3oc3ccccc23)C=C1
inactive: [1] -11.3% | [2] -3.35% | [3] 4% | [4] -20.9% | [5] 12.7% | [6] 0.1%

O=C1NC2(c3ccccc3)CCCCC2O1 (stereo unspecified)
inactive: [1] -4.95% | [2] -3.05% | [3] -5.95% | [4] 1.95% | [5] -6.35% | [6] -6.6%

OC(c1ccccc1)C1(O)CCCCC1 (stereo unspecified)
inactive: [1] -10.8% | [2] -5.25% | [3] -1.7% | [4] -52.5% | [5] -17.1% | [6] 9.75%

Cc1ccc(S(=O)(=O)N/N=C(\C(=O)c2ccccc2)c2ccccc2)cc1
inactive: [1] 45% | [2] 18.2% | [3] 39.4% | [4] 28.1% | [5] 23.6% | [6] 36.6%

CCOC(CCNCC(OCC)OCC)OCC
inactive: [1] -46.5% | [2] -56.2% | [3] -29.4% | [4] -11.1% | [5] -4.8% | [6] -22.4%

O=C1CCC2=NCc3c(ccc4ccccc34)N12
inactive: [1] 4.7% | [2] -0.85% | [3] -12.9% | [4] -42.9% | [5] -12.3% | [6] -4%

OC(CC(O)(C(F)(F)F)C(F)(F)F)c1cccs1 (stereo unspecified)
inactive: [1] -1.95% | [2] 13.6% | [3] 4.6% | [4] 51.5% | [5] -5.45% | [6] 12.9%

Cc1cnc(Br)c(Br)c1
inactive: [1] 2.85% | [2] 0.8% | [3] 3.45% | [4] 15.9% | [5] 5.1% | [6] 13.1%

CCCC1OCCO1
inactive: [1] -15.3% | [2] -0.95% | [3] -6.85% | [4] -4.5% | [5] 5.15% | [6] -3.9%

CC12CCC3C(CC=C4CC(O)CCC43C)C1CCC(=O)N2 (stereo unspecified)
inactive: [1] 5.2% | [2] -3.55% | [3] -10.2% | [4] 7.95% | [5] -10.2% | [6] -1%

N#CC(CNC1CCCCC1)c1ccccc1 (stereo unspecified)
inactive: [1] -9.35% | [2] -4.35% | [3] 4.3% | [4] -32.7% | [5] 15.1% | [6] 10.7%

CCOc1ccc(NC(=O)C(=O)C(/C(=N/N)C(=O)OC)c2nc3ccc([N+](=O)[O-])cc3[nH]c2=O)cc1 (stereo unspecified)
inactive: [1] 6.9% | [2] -6% | [3] 3.5% | [4] 13.3% | [5] 7% | [6] 21.9%
